Results: the supplement of paper PMC10981050
Counter-ions that a name gives are not always drawn.

System: OCI-AML2
Experiment: cell viability relative to vehicle control; higher = less cytotoxic
Conditions: 10 µM; SRSF2 genotype: P95H/wt
In short: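 Screening covered the Selleck bioactive, kinase and epigenetic probe libraries, less identity-inconsistent compounds, on CRISPR-edited mutant clones and isogenic wild-type clones of four leukaemia lines. Cells, at 2000 per well in 50 µL medium, received a single 10 µM acoustically dispensed dose. After 48 h the supernatant was removed and CellTiter-Glo luminescence was read. Viability was analysed in Genedata Screener as percent of the on-plate vehicle control.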

Question: Which cell viability does the source give for Oc1ccc(OCc2ccccc2)cc1 [Monobenzone (Benoquin)] here?
Answer: 32.5%

Question: Which cell viability does the source give for CNCCCC12CCC(c3ccccc31)c1ccccc12 [Maprotiline hydrochloride] here?
Answer: 51.1%

Question: O=C(O)[C@H]1O[C@@H](Oc2cc3oc(-c4ccc(O)cc4)cc(=O)c3c(O)c2O)[C@H](O)[C@@H](O)[C@@H]1O [Scutellarin] was tested. Which cell viability did it give?
Answer: 101%

Question: Cn1nnc(-c2ccc(-c3ccc(N4C[C@H](COP(=O)(O)O)OC4=O)cc3F)cn2)n1 [Tedizolid Phosphate] was tested. Which cell viability did it give?
Answer: 82.3%

Question: For Cc1onc(-c2c(F)cccc2Cl)c1C(=O)N[C@@H]1C(=O)N2[C@@H]1SC(C)(C)[C@@H]2C(=O)O [Flucloxacillin sodium], which cell viability is on record?
Answer: 99.6%

Question: Which cell viability does the source give for CC(=O)Nc1ccccc1 [Acetanilide (Antifebrin)] here?
Answer: 105%

Question: Which cell viability does the source give for CCOC(=O)c1c(C)n(C)c2ccc(O)cc12 [Mecarbinate] here?
Answer: 92.2%

Question: Which cell viability does the source give for CC#CC(=O)N1CCC[C@H]1c1nc(-c2ccc(C(=O)Nc3ccccn3)cc2)c2c(N)nccn12 [Acalabrutinib (ACP-196)] here?
Answer: 90.2%

Question: Which cell viability does the source give for CN/C(=N\CCSCc1nc[nH]c1C)NC#N [Cimetidine (Tagamet)] here?
Answer: 105%

Question: Which cell viability does the source give for CCCC1O[C@@H]2C[C@H]3[C@@H]4CCC5=CC(=O)C=C[C@]5(C)[C@H]4[C@@H](O)C[C@]3(C)[C@]2(C(=O)CO)O1 (stereo partly specified) [Budesonide] here?
Answer: 70.5%

Question: Which cell viability does the source give for CO/N=C1\C[C@]2(C[C@@H]3C[C@@H](C/C=C(\C)C[C@@H](C)/C=C/C=C4\CO[C@@H]5[C@H](O)C(C)=C[C@@H](C(=O)O3)[C@]45O)O2)O[C@H](/C(C)=C/C(C)C)[C@H]1C [Moxidectin] here?
Answer: 40.1%
